# High-throughput results as filed in PubChem BioAssay.
# Most compounds without a hit are left out; they make up all but 4.1% or so of the library.
# hcDAF-12 act: activators of H. contortus DAF-12 nuclear receptor; HEK293 hcDAF-12 lit1-tk-luc reporter, luminescence; 0% DMSO, 100% Δ7-dafachronic acid; activation, % at 6.8 µM; 370,000 tested, 1.4% active; AID 652067;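 active = activation above the mean of all tested compounds plus 3 SD, cut at about 5.5% in these data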;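 also: 100% = response to 3 µM Δ7-dafachronic acid high control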
# hgDAF12 agonist: activates the H. glycines DAF-12 receptor ligand-binding domain | HEK293 GAL4-hgDAF12 UAS-luciferase reporter, agonist luminescence; normalized to butyrate control | activation, % at 6.8 µM | 370,000 tested, 1.8% active;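 active = activation above a cutoff set at the mean of all screened compounds plus 3 SD, cut at about 10% in these data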;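 also: 0% = DMSO wells and 100% = sodium butyrate wells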
# ssDAF-12 act: activators of S. stercoralis DAF-12 nuclear receptor; HEK293 ssDAF-12/GRIP1 lit1-tk-luc reporter, luminescence; % of 3 µM dafachronic acid response; 370,000 tested, 1% active; activation, % at 6.8 µM;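 active = activation above the mean over all tested compounds plus 3 SD, cut at about 0.9% in these data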;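 also: 0% = DMSO-only wells and 100% = 3 µM delta7-dafachronic acid wells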
# DAX1 inh-1: inhibitors of human orphan nuclear receptor DAX1 (NR0B1). P51843. HEK293 Gal4-DAX1 luciferase reporter, luminescence. inhibition, % at 6.75 µM. 340,000 tested, 0.99% active;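 active = inhibition above the mean over all tested compounds plus 3 SD, cut at about 4.2% in these data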;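 also: 0% = DAX1-transfected cells with DMSO and 100% = empty-vector control cells with DMSO; inhibition shows as a rise in luminescence from relieved DAX1 repression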
# Target sequence (P51843 207-470 limits assumed): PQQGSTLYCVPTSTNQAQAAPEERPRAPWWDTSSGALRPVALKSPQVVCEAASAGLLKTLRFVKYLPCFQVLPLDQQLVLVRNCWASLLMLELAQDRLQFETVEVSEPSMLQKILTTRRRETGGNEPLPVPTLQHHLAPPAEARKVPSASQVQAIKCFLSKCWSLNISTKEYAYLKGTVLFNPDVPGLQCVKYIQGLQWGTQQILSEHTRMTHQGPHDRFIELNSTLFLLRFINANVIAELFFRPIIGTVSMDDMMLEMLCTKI
# DAX1 inh-2: blocks DAX1 repression of SF-1 activated StAR promoter | HEK293T StAR-luciferase reporter, SF-1/DAX-1 repression relief | inhibition, % at 6.8 µM | 370,000 tested, 1.1% active;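 active = inhibition above the mean over all tested compounds plus 3 SD, cut at about 3.6% in these data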;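 also: 0% = DAX-1 cells with DMSO and 100% = cells lacking DAX-1 with DMSO; higher inhibition means more luminescence from relief of DAX-1 repression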
# An asterisk follows results filed as active; nt = no result given.
SMILES,hcDAF-12 act,hgDAF12 agonist,ssDAF-12 act,DAX1 inh-1,DAX1 inh-2
CC(C)c1nnc(SCC(=O)N2CCN(C(=O)c3ccco3)CC2)n1N,-2,-4,-2,0,1
COC(=O)[C@]12CCCCC=C1N(Cc1ccc(OC)cc1)C(=O)[C@@H]2CC(=O)N1CCCC1,-1,-3,-2,nt,-1
O=C(NCc1ccccc1)c1ccc2c(=O)n3c(nc2c1)CCCCC3,-1,2,-1,0,0
Cn1c(COc2ccccc2Br)nc2ccccc21,4,10,1,6.0*,2
c1ccc(-c2noc(C34CC5CC(CC(C5)C3)C4)n2)nc1,6.3*,7,0.9*,2,1
CC1CCCC(C)N1C(=O)CSc1nc2ccccc2s1 (configuration not stated),3,7,0,5.0*,1
C[C@H](O)[C@@H]1CN2CCc3c([nH]c4c(-c5ccc6c(c5)OCO6)cccc34)[C@@H]2C[C@@H]1N(C)C(=O)NC1CCCCC1,-1,-3,-1,nt,-1
COc1ccc(NC(C)=O)cc1S(=O)(=O)Nc1ccc(C(=O)N2CCCC2)cc1,1,-1,-1,4.4*,0
O=C(CN1CCc2onc(-c3ccc(-n4cc(COc5ccc([N+](=O)[O-])cc5)nn4)cc3)c2C1=O)N1CCOCC1,-1,-1,-2,nt,-1
N#Cc1ccc(/C=C2\CC3(OC(=O)c4ccccc4)CCCN2C3)cc1 (configuration not stated),-2,-2,-1,nt,0
CCn1c(O)c(C2=c3ccccc3=NC2=O)c2cc(Br)ccc21,5,3,1.0*,nt,0
C=CCN1C(=O)[C@H](CC(=O)NCC2CCCCC2)[C@@]2(C(=O)OCC)CCCC=C12,-2,-4,-1,nt,-1
Cc1sc2nc(CN3CCCC3)nc(N3CCN(S(=O)(=O)c4cccs4)CC3)c2c1C,-1,0,-1,4.7*,0
COc1ccc(NC(=O)CN(c2ccc(OC)cc2)S(=O)(=O)c2ccc(OC)c(OC)c2)cc1,0,2,-1,2,-1
O=C(COC(=O)c1cc2ccccc2cc1O)Nc1cccnc1Cl,4,2,1.0*,0,0
COc1ccc(Cl)cc1S(=O)(=O)N1CCN(C(=O)CSc2nc3ccccc3nc2N2CCCC2)CC1,-2,-2,-2,nt,-2
COc1ccc(NC(=O)c2scc(S(=O)(=O)C(C)C)c2N)cc1,5,11*,1.2*,2,2
Clc1ccc(-c2cc(CSc3ccccc3)on2)cc1,1,13*,-1,3,2
Cc1ccc(NS(=O)(=O)c2ccccc2)c([N+](=O)[O-])c1,0,-1,-1,-1,2
COc1ccccc1-n1cnc2cc(NCc3ccccn3)ccc21,-3,0,-2,0,-1
Cc1ccc(NC(=O)c2ccc(OC(=O)COc3ccc(Cl)cc3C)cc2)cc1,6.1*,13*,0,1,3.9*
Cc1ccc(S(=O)(=O)N2CCOC2C(Cl)(Cl)Cl)cc1 (configuration not stated),-2,-4,1.2*,0,0
Nc1ccc2nc(-c3ccccc3)[nH]c2c1,4,9,1.7*,1,2
Cc1ccc(C)c(-c2nnc(NC(=O)CCS(=O)(=O)c3ccccc3)o2)c1,-1,-3,0,1,0
Cc1cccc(C)c1-n1nnnc1C1c2ccccc2C(=O)N1CCCN1CCOCC1 (configuration not stated),3,-1,-1,nt,2
SMILES,hcDAF-12 act,hgDAF12 agonist,ssDAF-12 act,DAX1 inh-1,DAX1 inh-2
COc1ccc(Nc2nc(C)c(-c3ccccc3)s2)cc1,6.2*,8,0,1,1
O=C(/C=C/c1ccccc1)Nc1cccc(C(=O)O)c1,3,13*,-1,-8,4.4*
CCCN(CCC)CCNC(=O)c1cc2c(=O)n(C)c3ccccc3c2n1C,2,3,-1,5.7*,3
O=C(CSc1cccc2cccnc12)OCC(=O)c1ccc(Br)cc1,2,-2,-1,2,0
CCC[C@H]1OC(=O)[C@@H]2CCCN2C(=O)[C@H]([C@H](C)Cc2ccccc2)NC(=O)[C@@H]2CCCN2C(=O)[C@@H]2CCCN2C(=O)[C@H](C(C)C)OC(=O)[C@@H]2CCCN2C(=O)[C@H](C(C)C)NC(=O)C1(C)C,-2,-4,-2,nt,nt
COc1ccc(OCc2cc(C(=O)N(C)C3CCOCC3)no2)c2ccccc12,5,4,1.0*,2,0
COC(=O)[C@]12C[C@H](CC(=O)NCCCCc3ccccc3)C(=O)N(Cc3cccc4ccccc34)C1=C[C@H](C(C)C)O[C@@H]2C1CC1,-1,-2,1.3*,nt,-1
O=C1C2CCCN2C(c2ccc(F)cc2)N1c1cccc(Cl)c1 (configuration not stated),6.4*,3,-1,3,1
Cc1cc(C)nc(Nc2n[nH]c(-c3ccc(N)cc3)n2)n1,3,11*,0,1,3
Cc1cc(C)n2nc(C(=O)Nc3ccc4c(c3)OCO4)nc2n1,0,2,-1,0,2
O=C(Nc1ccc(N2CCOCC2)cc1)c1ccncc1,1,3,0,1,0
C[C@@H]1COc2cc(Br)ccc2S(=O)(=O)N1Cc1cn(Cc2ccccc2)nn1,-1,0,-1,nt,-1
CCOc1ccc(N(C)C(=O)CCc2nnc3ccc(N4CCC5(CC4)OCCO5)nn23)cc1,0,2,-1,1,-1
Cc1ccc(S(=O)(=O)n2c(C)nc3ccccc32)cc1,-2,-1,-1,1,0
CN(CCCOC(=O)CC1C=CCC1)C1CN(Cc2cn(Cc3ccccc3Cl)nn2)S(=O)(=O)C1 (configuration not stated),0,-1,-1,nt,0
COC(=O)c1ccccc1NC(=O)COC(=O)c1cccnc1,-1,1,-1,1,0
O=C(CC(=O)c1ccccc1O)c1ccc(F)cc1,2,11*,0,0,2
COc1ccc(N(C(=O)c2ccco2)C(C(=O)NC2CCCC2)c2ccncc2)cc1 (configuration not stated),0,-1,0,3,0
Fc1ccc(-c2ccc3c(n2)CCCN3Cc2ccccn2)cc1,2,7,-1,nt,3.8*
CC1=C(C(=O)O)CC(S(=O)(=O)O)C1(C)C (configuration not stated),0,1,0,2,3.7*
CCCCN(C(=O)Cc1ccc(S(=O)(=O)N2CCOCC2)s1)c1c(N)n(CC(C)C)c(=O)[nH]c1=O,-2,-2,-1,2,0
CC(C)CNC(=O)C1CSCCS(=O)(=O)N1Cc1ccccc1 (configuration not stated),2,2,-1,nt,-1
O=C1c2ccccc2C(=O)N1CC(O)CN1CCOCC1 (configuration not stated),1,-1,3.9*,0,-1
O=C(Nc1ccc2c(c1)CN(C(=O)Nc1ccc(F)cc1)CC2)c1ccccn1,-1,5,-1,-1,-3
